# Structures can show the parent of a compound that is named as a salt.
# Tested on: HCC1569
# Test: H1.0 immunofluorescence intensity relative to DMSO (% of DMSO); higher = stronger H1.0 induction, active = 140 or more
# Conditions: concentration: 10 µM; 24 h
# Method in brief: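 HCC1569 and TDF cells (800 per well, 384-well plates, RPMI with 10% FBS) were treated with compounds at 10 µM for 24 h at 37 °C, in triplicate. Cells were fixed in 3.7% formaldehyde and stained with a rabbit anti-H1.0 antibody, an AlexaFluor 647 secondary and DAPI; six fields per well were imaged at ×10. H1.0 nuclear intensity or cell number is expressed as percent of the plate DMSO control, taking the median of replicates. HCC1569 values were smoothed for positional effects.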
# 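Note: TDF is a line of transformed human dermal fibroblasts of mesenchymal origin.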
row,SMILES,H1.0 immunofluorescence intensity
1,COCCc1ccc(OCC(O)CNC(C)C)cc1.COCCc1ccc(OCC(O)CNC(C)C)cc1.O=C(O)C(O)C(O)C(=O)O (racemic),108 (inactive)
2,O=c1[nH]c(=O)n(C2CCCO2)cc1F (stereo not given) [Ftorafur],103 (inactive)
3,CC12CCC3c4ccc(O)cc4CCC3C1CC(O)C2O (stereo not given) [Estriol],113 (inactive)
4,CC1CCN(C(=O)CC#N)CC1N(C)c1ncnc2[nH]ccc12 (stereo not given) [Tasocitinib],73.7 (inactive)
5,COC(=O)C(N)Cc1ccc(Cl)cc1.Cl (racemic) [DL-p-Chlorophenylalanine methyl ester hydrochloride],104 (inactive)
6,N[C@H](CO)C(=O)O [D-Serine],102 (inactive)
7,O=C1NC(=O)C(=Cc2ccc3c(c2)OC(F)(F)O3)S1 [PI 3-KbInhibitor II],112 (inactive)
8,O=C(Nc1ccc(Oc2ccnc3[nH]ccc23)c(F)c1)c1cccn(-c2ccc(F)cc2)c1=O,111 (inactive)
9,NC(=S)c1ccc[n+](C2OC(COP(=O)([O-])OP(=O)(O)OCC3OC(n4cnc5c(N)ncnc54)C(OP(=O)([O-])O)C3O)C(O)C2O)c1.[Na+] (stereo not given) [Thio-NADP sodium],104 (inactive)
10,c1ccc(C2CN3CCSC3=N2)cc1 (stereo not given) [Levamisole],92.1 (inactive)
11,CCN(CC)C(=S)SSC(=S)N(CC)CC [Disulfiram],116 (inactive)
12,CC1C(=O)N=C2Nc3cccc(Cl)c3CN21 (stereo not given) [Quazinone],96.3 (inactive)
13,"COc1ccc(/C=C\c2cc(OC)c(OC)c(OC)c2)cc1O [2-methoxy-5-[(Z)-2-(3,4,5-trimethoxyphenyl)ethenyl]phenol]",162 (active)
14,COc1ccc2cc(OCC3(C(=O)O)CN(C(=O)c4ccc(F)cc4)C3)ccc2c1,95.8 (inactive)
15,CC(CCc1ccccc1)NCC(O)c1ccc(O)c(C(N)=O)c1.Cl (stereo not given) [Labetalol hydrochloride],99.3 (inactive)
16,Cn1cc(-c2ccc3nnc(C(F)(F)c4ccc5ncccc5c4)n3n2)cn1,101 (inactive)
17,Nc1nc(=O)n(C2CSC(CO)O2)cc1F (stereo not given) [Emtricitabine],105 (inactive)
18,NS(=O)(=O)c1cc2c(cc1Cl)NC(C1CC3C=CC1C3)NS2(=O)=O (stereo not given) [Cyclothiazide],99.5 (inactive)
19,CN1CCC(=C2c3ccccc3CC(=O)c3sccc32)CC1 [Ketotifen],124 (inactive)
20,Cc1cc(CS(=O)(=O)c2ccccc2)cc(OCc2ccc(CN3CCC[C@@H]3CO)cc2)c1 [PF-543 hydrochloride],122 (inactive)

row,SMILES,H1.0 immunofluorescence intensity
1,Cc1nc(Nc2ncc(C(=O)Nc3c(C)cccc3Cl)s2)cc(N2CCN(CCO)CC2)n1 [Dasatinib],171 (active)
2,CN1CCCCC1CCN1c2ccccc2Sc2ccc(S(C)=O)cc21.O=S(=O)(O)c1ccccc1 (stereo not given) [Mesoridazine besylate],109 (inactive)
3,CC[C@H](C(=O)Nc1ccccc1N1CCCC1)c1ccccc1 [(2S)-2-Phenyl-N-[2-(1-pyrrolidinyl)phenyl]butanamide],105 (inactive)
4,"O=C(O)CCC(C(=O)O)N1C(=O)c2ccccc2C1=O [L-Glutamic acid, N-phthaloyl-]",105 (inactive)
5,CCCCCCCCCCCC=CCCCCCC(=O)O [7(E)-Nonadecenoic acid],94.3 (inactive)
6,CC1CCCC(C)N1NC(=O)c1ccc(Cl)c(S(N)(=O)=O)c1 (stereo not given) [Clopamide],104 (inactive)
7,C[C@@H](Nc1ncnc2[nH]c(-c3ccc(O)cc3)cc12)c1ccccc1,139 (inactive)
8,CC(C)(Oc1ccc(CCNC(=O)c2ccc(Cl)cc2)cc1)C(=O)O [Bezafibrate],105 (inactive)
9,COc1ccccc1CNCCCCCCNCCCCCCCCNCCCCCCNCc1ccccc1OC.Cl.Cl.Cl.Cl [Methoctramine tetrahydrochloride],98 (inactive)
10,O=C1NC(C(=O)O)CS1 (stereo not given) [Procysteine],98.1 (inactive)
11,Nc1ccc(S(=O)(=O)Nc2ncccn2)cc1 [Sulfadiazine],96.7 (inactive)
12,CCC(=O)OC1(C(=O)CCl)C(C)CC2C3CCC4=CC(=O)C=CC4(C)C3(F)C(O)CC21C (stereo not given) [Clobetasol Propionate],100 (inactive)
13,CCCCCCCCCC(=O)NC(CN1CCOCC1)C(O)c1ccccc1 (racemic),106 (inactive)
14,CCCCCOC(=O)Nc1nc(=O)n(C2OC(C)C(O)C2O)cc1F (stereo not given) [Capecitabine],95.7 (inactive)
15,O=C(c1ccc(C(=O)N2CCC(N3CCCC3)CC2)c(Nc2ccccc2)c1)N1CCC(N2CCCC2)CC1,102 (inactive)
16,COc1cc(CCC(C)=O)ccc1O [Vannilylacetone],93.5 (inactive)
17,O=c1ccc2ccc(O)c(O)c2o1 [Daphnetin],95.2 (inactive)
18,O=c1c(O)c(-c2ccccc2O)oc2cc(O)cc(O)c12 [Datiscetin],87.7 (inactive)
19,COc1cc(CC(=O)O)ccc1O [4-Hydroxy-3-methoxyphenylacetic acid],97 (inactive)
20,O=C(O)CC/C=C\C[C@H]1CO[C@@H](c2ccccc2Cl)O[C@H]1c1ccccc1O,108 (inactive)

# From the supplement of paper PMC7156485
